Source: PubChem (several laboratories)
Shown are actives, neighbours in structure and some others; about 4% of the full set was active somewhere.
Gli-Sufu antag = Gli-Sufu pathway antagonists, primary screen, luciferase luminescence, Sufu-KO-LIGHT cells, uHTS; 340,000 tested, 0.74% active; Sufu-KO-LIGHT fibroblasts, Gli luciferase reporter luminescence; inhibition, % at 5 µM; AID 588413, 2011;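 active = inhibition above about 55%, limit read from the data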;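 also: 0% = DMSO-treated cells and 100% = wells with medium but no cells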
Beta cell apopt = inhibitors of cytokine-induced beta cell apoptosis, primary screen, luminescence; INS-1E cytokine-induced death, ATP luminescence, 48 h; percent of positive-control rescue, neutral wells zero; protection from apoptosis, % (concentration not given with the values); 300,000 tested, 0.8% active;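 active = Every replicate reaches about 75%, or at least half do and their mean reaches it too, limit read from the data; inconclusive = At least half of replicates reach the limit but their mean does not; inactive = Under half of replicates reach the limit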;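 also: 0% = cytokine-treated negative control wells and 100% = positive control rescue; higher means more ATP so stronger rescue from cytokine killing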
Jurkat NFkB inh = inhibitors of induced NF-kB luciferase reporter, primary screen, TCR NF-kB activation inhibitor project, cell-based, luminescence, uHTS; Jurkat, PMA/ionomycin-induced NF-kB luciferase reporter; inhibition, % at 4 µM; 330,000 tested, 0.53% active; AID 435003, 2010; in the data active = inhibition above about 50%
697 NFkB inh = inhibitors of PMA/ionomycin-induced NF-kB reporter, 697 cells, primary screen, B-cell NF-kB inhibitor project, cell-based, luminescence, uHTS | 697 B-cell NF-kB luciferase reporter, 16 h | inhibition, % at 4 µM | 330,000 tested, 0.33% active; in the data active = inhibition above about 35%
Mdm2 MdmX PPI = inhibitors of human Mdm2-MdmX association, primary screen, cell-based, luminescence, split luciferase, SaOS-2, uHTS. SaOS-2 split-luciferase Mdm2/MdmX complementation. inhibition, % at 8 µM. 330,000 tested, 3% active;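 active = inhibition of at least 50% at 8 µM in the primary screen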
Target sequence (O15151 whole entry, looked up): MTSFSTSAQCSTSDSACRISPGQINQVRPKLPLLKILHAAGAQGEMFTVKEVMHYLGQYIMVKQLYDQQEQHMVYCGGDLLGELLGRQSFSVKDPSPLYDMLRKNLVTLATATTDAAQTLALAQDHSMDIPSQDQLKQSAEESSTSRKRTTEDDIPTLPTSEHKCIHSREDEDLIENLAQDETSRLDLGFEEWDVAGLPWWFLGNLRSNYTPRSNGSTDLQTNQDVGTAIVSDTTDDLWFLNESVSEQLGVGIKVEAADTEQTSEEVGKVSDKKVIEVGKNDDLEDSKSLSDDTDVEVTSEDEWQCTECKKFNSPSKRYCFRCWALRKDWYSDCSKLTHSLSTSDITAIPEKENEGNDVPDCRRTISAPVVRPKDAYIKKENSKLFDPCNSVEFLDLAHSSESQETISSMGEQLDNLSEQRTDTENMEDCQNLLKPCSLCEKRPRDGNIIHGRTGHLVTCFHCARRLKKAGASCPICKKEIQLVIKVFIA
Target sequence (Q00987 whole entry, looked up): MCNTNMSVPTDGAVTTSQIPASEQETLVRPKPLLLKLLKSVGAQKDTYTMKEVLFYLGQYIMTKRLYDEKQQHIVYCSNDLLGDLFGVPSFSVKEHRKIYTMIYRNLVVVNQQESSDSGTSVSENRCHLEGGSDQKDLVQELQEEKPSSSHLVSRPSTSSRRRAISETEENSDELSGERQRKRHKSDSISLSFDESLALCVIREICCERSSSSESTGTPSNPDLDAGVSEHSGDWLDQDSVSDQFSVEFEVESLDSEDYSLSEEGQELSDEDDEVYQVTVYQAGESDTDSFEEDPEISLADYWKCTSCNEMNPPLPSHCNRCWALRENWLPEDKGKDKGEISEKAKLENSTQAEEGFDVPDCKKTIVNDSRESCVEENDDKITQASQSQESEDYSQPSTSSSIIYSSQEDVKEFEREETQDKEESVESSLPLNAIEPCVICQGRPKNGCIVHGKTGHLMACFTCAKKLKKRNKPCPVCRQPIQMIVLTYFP
Jurkat NFkB conf = PMA/ionomycin-induced NF-kB reporter inhibitors, Jurkat retest, confirmation, T-cell NF-kB inhibitor project, cell-based, luminescence, single concentration; Jurkat NF-kB luciferase, 16 h; 2,700 tested, 27% active; AID 435020, 2010; inhibition, % at 4 µM; shares compounds with Jurkat NFkB inh;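 active = inhibition reaching about 45% at 4 µM in either replicate, limit read from the data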;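 also: plate controls were PMA/ionomycin stimulated DMSO wells for no effect and unstimulated DMSO wells for full effect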
697 NFkB conf = PMA/ionomycin-induced NF-kB reporter inhibitors, 697 retest, confirmation, B-cell NF-kB inhibitor project, cell-based, luminescence, single concentration; shares compounds with 697 NFkB inh; 697 B-cell NF-kB luciferase, 16 h; inhibition, % at 4 µM; 2,000 tested, 35% active; AID 449746, 2010; in the data active = inhibition mostly above about 28%, no sharp cut-off; inactive = mostly below about 22%
Mdm2 MdmX conf = Mdm2-MdmX complex disruptors, retested hits, confirmation, luminescence, single concentration. inhibition, % at 8 µM. shares compounds with Mdm2 MdmX PPI. Mdm2-MdmX binding, luminescent assay. AID 489028, 2010. 10,000 tested, 55% active; in the data active = inhibition above about 40%
FLuc counter = full-length luciferase signal inhibition, confirmation, counter-screen for Mdm2/MdmX interaction inhibitor project, cell-based, single concentration, SaOS-2; shares compounds with Mdm2 MdmX PPI; SaOS-2 full-length luciferase counterscreen, luminescence; inhibition, % at 8 µM; 6,200 tested, 77% active;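 active = mean inhibition at 8 µM reaching about 37%, which flags the compound as non-specific, limit read from the data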;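 also: p53-null SaOS-2 cells with luciferase driven by a doxycycline-inducible promoter; compound on cells about two nights before reading with doxycycline added after day one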
Numbers without * were called inactive; i = inactive; ? = inconclusive; . = no result given.

SMILES	Gli-Sufu antag	Beta cell apopt	Jurkat NFkB inh	697 NFkB inh	Mdm2 MdmX PPI	Jurkat NFkB conf	Mdm2 MdmX conf	FLuc counter	others
Cc1ccc(S(=O)(=O)Nc2cccc3cccnc23)cc1	63*	35	92*	-14	99*	20	99*	52*
COC(=O)c1[nH]c2c(c1C)C(=O)CC(c1cccc(OC)c1)C2 (configuration not stated)	35	31	62*	-54	54*	56*	59*	92*
COc1ccccc1NS(=O)(=O)c1ccc2oc(N)nc2c1	-10	-2	12	8	-14	.	.	.
Clc1ccc(/C=C/c2nc3ccccc3[nH]2)cc1	-171	31	-195	-366	-77	-111	.	.	697 NFkB conf=-333
Cc1ccc(C23CC4CC(CC(CN)(C4)C2)C3)cc1	20	.	.	.	.	.	.	.
COC(=O)c1cc(S(=O)(=O)N2CCN(c3ccc(F)cc3)CC2)c[nH]1	-47	3	12	-11	13	.	.	.
O=C(NNC(=S)NC(=O)c1cccnc1)c1ccc(F)cc1	-1	-3	4	-3	12	.	.	.
CNC[C@@H](Cc1ccccc1)NC[C@@H](CC1CCCCC1)NCCCc1ccccc1	8	110*	91*	22	98*	24	100*	52*
Cc1nc2ccccn2c1C(=O)/C=C/c1cccc([N+](=O)[O-])c1	-5	102*	51*	40*	99*	19	97*	28	697 NFkB conf=41*
CCN=c1scc(-c2ccccc2)n1/N=C/c1ccccn1	-68	39	-199	i	85*	-116	66*	127*	697 NFkB conf=i
COc1ccc(-c2ccc3sc4ccccc4c(=O)c3c2)cn1	-100	5	-202	-301	-171	-127	.	.	697 NFkB conf=-255
CC(=O)O[C@H]1C(=O)[C@@]2(C)[C@H]([C@H](OC(=O)c3ccccc3)[C@]3(O)C[C@H](OC(=O)[C@H](O)[C@@H](NC(=O)c4ccccc4)c4ccccc4)C(C)=C1C3(C)C)[C@]1(OC(C)=O)CO[C@@H]1C[C@@H]2O	-1	-15	70*	-2	65*	68*	64*	57*
O=C(Nc1ncc(Cc2ccccc2)s1)c1cccs1	3	-4	-173	-326	-104	-116	.	.	697 NFkB conf=-248
Cc1ccc(C)c(N=Nc2ccc(O)c3ncccc23)c1	67*	88*	78*	-103	97*	66*	96*	51*
COC(=O)c1ccc(C(=O)NC2CCCc3c2cnn3-c2cc(F)cc(F)c2)nc1 (configuration not stated)	-1	2	52*	-71	58*	32	50*	57*
Cc1nn(-c2nc3ccccc3s2)c(C)c1Oc1ccccc1O	-10	-5	-194	i	77*	-142	66*	87*	697 NFkB conf=i
CCOC(=O)c1sc(N)c(C(=O)Nc2ccccc2OC)c1C	0	15	71*	-29	56*	18	65*	57*
O=C1OC(Nc2ccc(F)c([N+](=O)[O-])c2)c2ccccc21 (configuration not stated)	-2	0	10	8	3	.	.	.
